{"source": "PubChem BioAssay", "note": "The source made the active and inactive calls. How the calls were made is not given here.", "data": [{"target": "Pantothenate synthetase (Mycobacterium tuberculosis (strain ATCC 25618 / H37Rv)) (UniProt P9WIL5)", "sequence (P9WIL5 whole entry, looked up)": "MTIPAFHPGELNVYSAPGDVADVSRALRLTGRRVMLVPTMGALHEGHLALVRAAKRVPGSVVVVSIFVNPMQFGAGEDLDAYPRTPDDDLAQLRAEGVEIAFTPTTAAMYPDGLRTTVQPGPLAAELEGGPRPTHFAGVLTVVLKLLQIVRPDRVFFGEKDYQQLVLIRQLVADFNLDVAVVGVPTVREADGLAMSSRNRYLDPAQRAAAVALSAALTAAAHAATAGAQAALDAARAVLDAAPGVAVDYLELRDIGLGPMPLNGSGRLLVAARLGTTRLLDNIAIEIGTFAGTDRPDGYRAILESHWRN", "assay": "Coupled enzyme confirmation of inhibitors against recombinant Mtb PanC (AID 375);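 further: 0% = full reaction with vehicle and 100% = no enzyme background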", "conditions": "coupled enzyme assay; at 10 µM, active compounds read high", "values": [{"smiles": "COc1cccc(NC(=O)NC2(C(F)(F)F)Oc3ccccc3O2)c1", "inhibition": "0% (inactive)"}, {"smiles": "O=c1c[n+]([O-])c2ccccc2n1OCc1ccccn1", "inhibition": "4% (inactive)"}, {"smiles": "Cc1nc2cc(NC(=O)N3c4ccccc4CC3C)ccc2o1", "note": "(stereo not given)", "inhibition": "0% (inactive)"}, {"smiles": "Cc1ccc(C(=O)CC2(O)C(=O)N(CN3CCOCC3)c3ccccc32)cc1", "note": "(stereo not given)", "inhibition": "7% (inactive)"}, {"smiles": "CCCCCCCCNC(C)C(O)c1ccc(SC(C)C)cc1", "note": "(stereo not given)", "inhibition": "0% (inactive)"}, {"smiles": "CCCCNC(=O)c1c(C)cc(=O)oc1C", "inhibition": "9% (inactive)"}, {"smiles": "CCn1c(-c2cc(Br)ccc2O)n[nH]c1=S", "inhibition": "0% (inactive)"}, {"smiles": "CC(=O)Nc1ccc(-c2nn[nH]n2)cc1Cl", "inhibition": "0% (inactive)"}, {"smiles": "COc1ccccc1N1CCN(CCCNC(=O)Nc2ccccc2)CC1", "inhibition": "10% (inactive)"}, {"smiles": "CCOC(=O)Cc1nnc(NC(=O)CSc2nnc3c4ccccc4n(C(C)C)c3n2)s1", "inhibition": "1% (inactive)"}, {"smiles": "O=C(c1cccc(Cl)c1)N1CCN(Cc2ccncc2)CC1", "inhibition": "0% (inactive)"}, {"smiles": "CCN1CCN(C(=O)c2ccc3c(=O)n(C4CCCC4)c(=S)[nH]c3c2)CC1", "inhibition": "0% (inactive)"}, {"smiles": "CS(=O)(=O)NCc1ccc(C(=O)NCc2ccccc2)cc1", "inhibition": "4% (inactive)"}, {"smiles": "COc1cc(C2CC(=O)NC3=C2C(=O)CC(C)(C)C3)ccc1O", "note": "(stereo not given)", "inhibition": "0% (inactive)"}, {"smiles": "COc1ccc(OCCOC(=O)c2cccc(-n3cnnn3)c2)cc1", "inhibition": "0% (inactive)"}, {"smiles": "Cc1ccccc1N1CC(c2nc3ccccc3[nH]2)CC1=O", "note": "(stereo not given)", "inhibition": "0% (inactive)"}, {"smiles": "N#Cc1c(NC(NC(=O)c2ccco2)C(=O)c2ccccc2)sc2c1CCCC2", "note": "(stereo not given)", "inhibition": "2% (inactive)"}, {"smiles": "Cc1cc(=O)n2nc(N3CCCC(C(=O)N4CCc5ccccc54)C3)sc2n1", "note": "(stereo not given)", "inhibition": "4% (inactive)"}, {"smiles": "Cc1ccc(-n2nnnc2SCC(=O)c2cc(C)n(CC3CCCO3)c2C)cc1", "note": "(stereo not given)", "inhibition": "0% (inactive)"}, {"smiles": "CC(C)c1ccc(S(=O)(=O)N2CCN(C(=O)c3cccc(F)c3)CC2)cc1", "inhibition": "8% (inactive)"}, {"smiles": "Cc1cccc(NCc2ccccc2O)c1", "inhibition": "3% (inactive)"}, {"smiles": "CCOCCCNCC(=O)N1CCN(S(=O)(=O)c2ccc(C)cc2)CC1", "inhibition": "0% (inactive)"}, {"smiles": "CCOc1cccc(-c2nnc3n2N=C(c2cc(OC)ccc2OC)CS3)c1", "inhibition": "8% (inactive)"}, {"smiles": "c1cnc2c(SCc3ccc(-c4nnco4)cc3)cccc2c1", "inhibition": "2% (inactive)"}, {"smiles": "Cc1c(/C(O)=C2/C(=O)C(=O)N(CCN3CCOCC3)C2c2cccs2)cnn1-c1ccccc1", "note": "(stereo not given)", "inhibition": "8% (inactive)"}, {"smiles": "CC(C)OCCCNC(=O)c1cc2c(s1)CS(=O)(=O)C2", "inhibition": "0% (inactive)"}, {"smiles": "Nc1nc2ccc(OC(F)(F)F)cc2s1", "inhibition": "7% (inactive)"}, {"smiles": "CCOC(=O)c1nc2sc3c(c2c(=O)[nH]1)CCCC3", "inhibition": "0% (inactive)"}, {"smiles": "Cc1ccc(NC(=O)C2CCCNC2=O)nc1", "note": "(stereo not given)", "inhibition": "0% (inactive)"}, {"smiles": "CCCn1nnc(NCc2ccc(OCc3cccs3)c(OC)c2)n1", "inhibition": "0% (inactive)"}, {"smiles": "COc1cc(CC(=O)Nc2ncc(C)s2)cc(OC)c1OC", "inhibition": "0% (inactive)"}, {"smiles": "Cc1ccc(S(=O)(=O)Cn2nnnc2CN(Cc2ccco2)CC2CCCO2)cc1", "note": "(stereo not given)", "inhibition": "3% (inactive)"}, {"smiles": "CCOCCc1nnc(NC(=O)c2ccc(OC)c(OC)c2)s1", "inhibition": "0% (inactive)"}, {"smiles": "Cc1ccc(N=Cc2ccc(O)cc2O)cc1F", "inhibition": "0% (inactive)"}, {"smiles": "Cc1ccc(C)c2[nH]c(=O)c(CCNC(=O)c3ccc(S(=O)(=O)N(C)C)cc3)cc12", "inhibition": "0% (inactive)"}, {"smiles": "Cc1ccc(C(C)C)c(OCCn2c(=O)oc3ccccc32)c1", "inhibition": "0% (inactive)"}, {"smiles": "O=C(CSc1nnnn1-c1ccccc1)c1cc2ccccc2oc1=O", "inhibition": "0% (inactive)"}, {"smiles": "CCC(Oc1ccccc1)C(=O)Nc1ccccc1OC", "note": "(stereo not given)", "inhibition": "0% (inactive)"}, {"smiles": "COc1ccc2nc3oc(C(=O)NC4CCN(Cc5ccccc5)CC4)cc3cc2c1", "inhibition": "1% (inactive)"}, {"smiles": "CC1=C(C(=O)NC2CCC(C)CC2)C2(CCC(C)CC2)OC1=O", "note": "(stereo not given)", "inhibition": "2% (inactive)"}]}]}
